Assay outcomes: PubChem BioAssay, Broad Institute
CDK5 inh – CDK5/p35 (human) kinase inhibition. Q00535+Q15078. Recombinant CDK5/p35, ADP-Glo luminescence, 60 min. inhibition, % at 10 µM. hit rate 0.01% among 330,000;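 active means highest replicate inhibition of at least 50% and at least 75% of replicates reaching 50%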;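 further: plate controls were DMSO neutral control for no effect and GW8510 at 10 µM for full effect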
NSD2 inh – inhibitors of human histone methyltransferase NSD2; O96028; NSD2 peptide methylation, AlphaScreen, 120 min; inhibition, % at 12.5 µM; hit rate 0.54% among 310,000; AID 743445; in the data active means inhibition above about 50%
ALR inh – human ALR oxidase inhibition via reduced H2O2 | P55789 | purified ALR, DTT oxidation, H2O2 HRP-luminol luminescence | inhibition, % (no concentration beside the values) | hit rate 3.8% among 290,000 | AID 485317;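 active means mean replicate inhibition above about 79%, with every replicate also reaching it, limit read from the data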
CASP6 VEID inh – blocks human caspase-6 cleavage activity. AID 686996. hit rate 0.53% among 350,000. P55212. purified caspase-6, Z-VEID-R110 cleavage fluorescence. inhibition, % at 12.5 µM;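 active means mean inhibition across replicates at least about 35%, with every replicate also reaching that limit, limit read from the data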;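 further: 0% = median of neutral control wells and 100% = no fluorescence left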
N-glyco inh – blocks N-linked glycosylation in D54 reporter cells; D54 ERlucT glycosylation luciferase reporter, 24 h; percent of 100 nM tunicamycin response; reporter increase, % at 12.5 µM; hit rate 0.23% among 360,000;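 active means mean luciferase reporter signal, scaled so untreated is 0 and the glycosylation-blocking control 100, at or above a set limit in every replicate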;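 further: luciferase carries N-glycosylation sites so blocking glycosylation raises the light; 0% = median of neutral control wells and 100% = median of 100 nM tunicamycin wells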
SUMO Mot1 rescue – SUMOylation pathway inhibition by Mot1-301 growth rescue | S. cerevisiae Mot1-301 growth rescue, ATP luminescence, 38.5C; percent above DMSO median, 100 means doubled | growth rescue, % at 18.8 µM | hit rate 1% among 320,000;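 active means every valid replicate shows activation above 250% relative to neutral control wells; inactive means the rest, any valid replicate at or below 250%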;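 further: OY570 slx delta 5 strain wells were the positive control but not used for scaling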
* marks the source's active call; other numbers are inactive results; / = no result given. Shown are actives, neighbours in structure and some others; about 3.9% of the full set was active somewhere.

SMILES | CDK5 inh | NSD2 inh | ALR inh | CASP6 VEID inh | N-glyco inh | SUMO Mot1 rescue
CCN(CCCNC(=O)C1CCC(=O)N1Cc1ccc(C)cc1)c1cccc(C)c1 (stereo unspecified) | -1.7 | 0.9 | 99.3* | 1.5 | -0.9 | -8.8
CCOC(=O)Cn1nnnc1CN1CCN(c2ccc(OC)cc2)CC1 | 0.4 | 1.4 | 91.7* | -1.3 | 0.0 | 160.1
COc1cc(/C(C)=N/NC(=O)CN2CCN(S(=O)(=O)c3ccc(C)cc3)CC2)ccc1O | -0.8 | / | 98.3* | 1.1 | 0.8 | 2.9
CCCNC(=O)[C@H]1[C@H](CO)[C@H]2Cn3c(ccc(-c4cncnc4)c3=O)[C@H]2N1C(=O)c1ccccc1F | / | / | / | -0.2 | / | /
COc1ccc(CCNC(=O)c2cc(-c3cccs3)on2)cc1OC | -4.6 | -1.5 | -10.1 | 0.0 | 19.7 | -1.2
COc1cc(/C=N/Nc2ccc(S(N)(=O)=O)cc2)cc(OC)c1OC | -0.5 | 3.6 | 92.8* | -1.3 | 2.6 | /
CCn1c(SCC(=O)N/N=C/C=C\c2ccco2)nc2ccccc21 | -0.3 | 1.8 | 32.3 | 6.1 | 4.7 | 2.8
COc1ccc(CC(=O)N2CCc3cc(OC)c(OC)cc3C2)cc1 | 1.5 | 0.5 | -12.9 | 2.1 | 0.9 | -3.5
COc1ccc(-c2nc(CS(=O)CC(=O)NCc3ccco3)c(C)o2)cc1 (stereo unspecified) | -1.9 | / | 98.9* | 1.6 | 2.2 | -9.0
Cc1nc([N+](=O)[O-])c(C(=O)OCc2ccccc2Br)n1C | 0.6 | 0.9 | / | -2.5 | -1.5 | -4.9
CCCCN1C2=NCCCN2c2ccccc21 | -2.8 | 0.8 | 0.4 | / | 2.2 | 10.7
O=C(C[C@H]1C=C[C@@H](NC(=O)c2ccc3c(c2)OCO3)[C@@H](CO)O1)NCc1ccc(Cl)cc1 | / | / | / | -0.6 | / | /
CCC(=O)N1CC(=O)N2[C@H](CO)[C@H](c3ccc(-c4ccccc4C)cc3)[C@@H]2C1 | / | / | / | 0.5 | / | /
CC(C)OP(=O)(OC(C)C)C(O)c1ccc(N(C)C)cc1 (stereo unspecified) | 1.3 | 0.6 | 97.3* | -3.5 | 0.7 | 7.3
CCN1C(=O)c2cccc3c(S(=O)(=O)Nc4ccccn4)ccc1c23 | 0.6 | / | -27.6 | / | 49.7* | -6.7
C[C@H]1CN([C@@H](C)CO)C(=O)c2cc(-c3ccc(C#N)cc3)cnc2O[C@H]1CN(C)C(=O)Nc1ccc(C(F)(F)F)cc1 | / | / | / | 6.4 | / | /
CCc1ccc(-c2nc(CS(=O)CC(=O)NCc3ccco3)c(C)o2)cc1 (stereo unspecified) | 0.1 | -1.0 | 98.6* | 12.3 | 0.7 | -4.9
Cc1cc(C(=O)Nc2ccc3c(c2)C(=O)N(C)[C@H]2CC[C@@H](CC(=O)N[C@@H](C)c4ccccc4)O[C@H]2CO3)no1 | / | / | / | -1.5 | / | /
CCCC#Cc1ccc2c(c1)O[C@@H](CN(C)CCC)[C@@H](C)CN([C@@H](C)CO)S2(=O)=O | / | / | / | 4.0 | / | /
CSc1ccc(/C=C(\C(=O)O)c2ccc(S(=O)(=O)N3CCCC3)s2)cc1 | 0.7 | 25.7 | 6.0 | 45.5* | 0.7 | -1.5
C/C(=N\O)c1ccc2[nH]ccc2c1 | 0.6 | -4.1 | 58.2 | / | -1.5 | 0.8
NC(=O)c1c(NC(=O)C2CC=CCC2C(=O)O)sc2c1CCCCC2 (stereo unspecified) | 3.5 | 3.1 | 9.1 | 52.5* | 0.6 | -11.2
Fc1ccc(/C=N/NC(=S)Nc2cccnc2)cc1 | -6.8 | 0.0 | / | 48.2* | 0.7 | -15.6
COc1ccc(-c2nc(CS(=O)CC(=O)NC(C)CCc3ccccc3)c(C)o2)cc1OC (stereo unspecified) | 1.4 | 1.8 | 99.3* | 4.5 | 4.6 | -9.8
Cc1ccc(S(=O)(=O)N2CCN(CC(=O)Nc3ccnn3C3CCCC3)CC2)cc1 | -0.1 | 6.7 | / | 39.5* | -1.5 | 5.8
COc1cc(CN2CC3(CN(C(=O)Nc4cccc(F)c4)C3)c3c(n(C)c4cc(OC)ccc34)[C@H]2CO)cc(OC)c1 | / | / | / | 0.5 | / | /
C[C@H]1CN([C@@H](C)CO)C(=O)c2cc(NC(=O)CCC(F)(F)F)ccc2O[C@@H]1CN(C)CC1CCCCC1 | / | / | / | -1.5 | / | /
COc1ccccc1C(=O)Nc1ccccc1C(=O)N1CCCC1 | -0.6 | -2.2 | -39.2 | / | -0.4 | -2.9
Cc1ccc(Nc2ccc(N)cc2S(=O)(=O)O)cc1 | / | 14.6 | 99.6* | 62.4* | 3.2 | -4.0
COc1ccc(/C=C(\NC(=O)c2ccccc2)C(=O)NC2CCS(=O)(=O)C2)cc1 (stereo unspecified) | -1.1 | -0.3 | -4.5 | 1.1 | 1.1 | 269.0*
